Assay outcomes deposited in PubChem by National Center for Advancing Translational Sciences (NCATS).
uPA surface inh = cell surface uPA generation inhibition | cell surface uPA generation assay, qHTS | Potency, µM (titrated, usually from 38.3 µM), inactives show at the top dose activity change, negative = inhibition, hits mostly inhibitors | actives 0.31% (n = 330,000) | AID 540303; active = well fitted inhibition curve with a large enough effect; inconclusive = small, poorly fitted or top-dose-only effect; inactive = no such curve, though single readings can be large or run the other way; tested in mouse RAW 264.7 cells; note: potency is the fitted concentration of half-maximal effect; % is set by controls: 0 for no effect and ±100 for the full control effect; nearly all actives have a fitted effect of over 55% in size
gsp agonist = activates gsp, the McCune-Albright syndrome mutation. gsp mutant cells, cAMP HTRF, 30 min. Potency, µM (series often up to 76.9 µM), without a hit: at the highest dose activation (cAMP increase), hits mostly activators. actives 0.13% (n = 340,000); active = well fitted activation curve with a large enough effect; inconclusive = small, poorly fitted or top-dose-only effect, or another doubt; inactive = no such curve, though single readings can be large or run the other way; cell line not stated here;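 note: phosphodiesterase inhibitor Ro 20-1724 added with compounds to block cAMP breakdown; potency is the fitted concentration of half-maximal effect; nearly all actives have a fitted effect of over 60% in size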
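Cells in DMEM/10% FBS with G418 were pretreated with compounds in DMSO plus […] (300 uM stock) for 30 min at 37C. cAMP was measured by HTRF (cAMP-d2 plus anti-cAMP antibody-K) after 30 min at room temperature.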
CCT modulator = modulators of cytosolic chaperonin (CCT/TRiC) activity; purified chaperonin ATPase assay, HTRF ADP detection, 30 min; activity change, % (test concentration not listed), hits read low; actives 0.3% (n = 360,000); AID 651819; in the data active = activity change below about -30%; note: % is set by controls: 0 for no effect and ±100 for the full control effect
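Nucleotide hydrolysis assay: TRiC at 20–40 nM final (set by batch activity) with 10 uM ATP, 30 min at 37 °C, in presence of 76 uM compound. Detection by competitive ADP HTRF, 30 min ambient.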
TSHR antagonist = human thyrotropin receptor antagonism; P16473; TSHR-expressing cells, TSH-stimulated cAMP HTRF, 2 h; hits give low values; activity change, negative = inhibition, % at 11.5 µM; actives 0.2% (n = 330,000); AID 504810;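 active = activity change below a set negative limit, meaning inhibition stronger than a set level, cut at about -70% in these data; inconclusive = activity change between two set negative limits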; note: % is set by controls: 0 for no effect and ±100 for the full control effect
Target sequence (P16473 whole entry, looked up): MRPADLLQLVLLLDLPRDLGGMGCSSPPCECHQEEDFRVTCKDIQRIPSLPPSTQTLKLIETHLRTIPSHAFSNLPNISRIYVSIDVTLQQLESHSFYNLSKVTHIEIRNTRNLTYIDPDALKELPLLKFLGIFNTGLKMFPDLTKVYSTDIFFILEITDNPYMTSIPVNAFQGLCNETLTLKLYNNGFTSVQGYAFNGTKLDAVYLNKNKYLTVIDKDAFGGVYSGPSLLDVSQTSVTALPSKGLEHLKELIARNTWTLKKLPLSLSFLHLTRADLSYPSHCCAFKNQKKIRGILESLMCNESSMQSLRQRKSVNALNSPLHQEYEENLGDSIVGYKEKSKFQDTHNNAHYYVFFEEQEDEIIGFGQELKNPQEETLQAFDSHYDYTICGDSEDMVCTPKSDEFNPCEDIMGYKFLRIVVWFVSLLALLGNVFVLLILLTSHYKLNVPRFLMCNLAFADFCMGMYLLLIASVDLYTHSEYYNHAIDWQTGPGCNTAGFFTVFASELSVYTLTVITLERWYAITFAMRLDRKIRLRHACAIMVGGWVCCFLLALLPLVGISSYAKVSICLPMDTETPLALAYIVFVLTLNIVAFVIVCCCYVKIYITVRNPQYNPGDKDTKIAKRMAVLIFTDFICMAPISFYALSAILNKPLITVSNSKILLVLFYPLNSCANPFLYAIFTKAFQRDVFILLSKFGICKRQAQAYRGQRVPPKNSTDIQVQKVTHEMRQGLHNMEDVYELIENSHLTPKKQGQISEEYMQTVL
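Cell-based HTRF cAMP assay; TSHR cells + compound, TSH EC80 (4nM final), 2 h, 37 deg C. Lysis with anti-cAMP cryptate and cAMP-d2, 30 min RT, read 665/620 nm.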
gsp antag = gsp mutant antagonism; gsp-mutant cells, cAMP HTRF, 30 min; Potency, µM (titrated, usually from 76.9 µM), for inactives: at the highest dose activity change, negative = inhibition, hits mostly inhibitors; actives 0.4% (n = 340,000); AID 624288; calls by dose curve; cell line not stated here;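 note: intracellular cAMP measured with PDE inhibitor Ro 20-1724 present during compound exposure; potency is the fitted concentration of half-maximal effect; % is set by controls: 0 for no effect and ±100 for the full control effect; nearly all actives have a fitted effect of over 65% in size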
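Cells in G418 medium, seeded 16-24 h, 37C; buffer exchange to DPBS + 1 mM CaCl2, 0.5 mM MgCl2, 0.05% BSA; cpds in DMSO + […] (300 uM stock), 30 min 37C; HTRF cAMP detection.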
Mm-Cpn inhibitor = blocks the Methanococcus maripaludis chaperonin Mm-Cpn; purified Mm-Cpn ATPase, ADP Transcreener TR-FRET; Potency, µM (top dose mostly 76.9 µM), for the others: at the highest dose activity, negative = inhibition, hits mostly inhibitors; actives 0.031% (n = 330,000); active = well fitted inhibition curve with a large enough effect; inconclusive = small, poorly fitted or top-dose-only effect; note: potency is the fitted concentration of half-maximal effect; % is set by controls: 0 for no effect and ±100 for the full control effect; nearly all actives have a fitted effect of over 80% in size
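Reaction buffer contained 30 mM Tris pH 7.4, 100 mM KCl, 5 mM MgCl2 and 1 mM DTT. Mm-CPN (25 nM final) hydrolysed 10 uM ATP over 30 min at 37°C; ADP was read by HTRF.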
* marks the source's active call; other numbers are inactive results; ? = inconclusive; . = no result shown; [ ] = remark or other dose. The list is not random: actives were taken first. Their share in the collection is about 1.2%.

SMILES	uPA surface inh	gsp agonist	CCT modulator	TSHR antagonist	gsp antag	Mm-Cpn inhibitor
COc1cc(/C=N/NC(=O)c2cc(-c3ccco3)nc3ccccc23)cc(OC)c1O	7%	-32%	1	2	-9%	-2%
Cc1ccc(-c2nc3ccc(Cl)cc3n2OC(C)C(=O)O)cc1 (centres undefined)	-3%	-94%	-55*	-29	?	0%
Cc1csc(NC(=O)c2ccncc2)n1	3%	?	-3	-7	-9%	-2%
CCC(C)NC(=O)CN1C(=O)CSc2ccc(S(=O)(=O)N3CCCC3)cc21 (centres undefined)	-6%	-40%	1	-125*	7%	-2%
O=C(CN1CCN(C(=O)c2ccco2)CC1)N1CCc2[nH]c3ccccc3c2C1	4%	-40%	3	8	-3%	0%
CCCC12CN3CC(C)(CN(C1)C31C(=O)Nc3ccc(C)cc31)C2=O (centres undefined)	8%	-3%	0	-3	5%	0%
COc1cc(OC)c(OC)cc1/C=C1/Cc2ccccc2C1=O	-5%	4%	2	-10	6%	0%
C=C1N(C)c2cc([N+](=O)[O-])c(N)cc2C1(C)C	-6%	-11%[15.4 µM]	0	-6	28µM*	-5%
O=C(COc1ccccc1)Nc1nc(-c2ccc(S(=O)(=O)N3CCOCC3)cc2)cs1	-1%	8%	-1	1	-3%	?
COc1ccc(-c2csc(NC(=O)CS(=O)(=O)c3ccccc3)n2)c(OC)c1	.	-24%	1	.	.	.
Cc1oc(-c2ccccc2F)nc1CN1CCC(C(=O)NCCC2=CCCCC2)CC1	0%	-67%	-52*	-5	-4%	0%
COC(=O)[C@@H]1C[C@H]1[C@@H](NS(=O)(=O)c1ccccc1)c1ccccc1	-6%	-2%	0	5	-1%	0%
COc1cccc(NC(=O)Cc2ccccc2)c1	?	.	2	2	-4%	1%
Cn1ccc2cc(-c3ccc4ncnc(NCc5cccs5)c4c3)ccc21	7.9µM*	.	.	-3	.	?
CCOC(=O)c1cc(NC(=O)CC(C)(C)CC(=O)O)ccc1N1CCCCC1	-4%	0%	2	-9	32µM*	-3%
Cc1onc(C(=O)N2CCN(C(c3ccccc3)c3ccccc3)CC2)c1[N+](=O)[O-]	10µM*	-13%	1	-1	-12%	-1%
COc1ccc(C(=O)Nc2ccc3ccccc3c2)cc1	5µM*	2%	-1	12	7%	-3%
Cc1cccc(C)c1NC(=O)COC(=O)c1cc(-c2cccnc2)nc2ccccc12	8%	?	1	-11	-17%	-24%
COc1cccc(C=Nc2ccc(N3CCOCC3)cc2)c1O	?	-37%	-2	-7	-18%	1%
Oc1ccc(-c2nc3ccccc3s2)cc1	6.3µM*	6%	2	0	4%	-14%
Cc1ccccc1C(=O)N1CCC(C(=O)Nc2nc3ccc(F)cc3s2)CC1	1%	-1%	-1	-10	40µM*	3%
O=C(Nc1ccc(S(=O)(=O)Nc2ccccn2)cc1)c1cccc([N+](=O)[O-])c1	-3%	-8%	-1	-13	12%	-2%
O=C(Nc1ccccc1)Nc1cccc(Cl)c1	.	-4%	-6	-1	32µM*	0%
CCN1CCN(Cc2ccc(NC(=O)c3ccc(C)c(NC(=O)c4cncc(-c5cccs5)c4)c3)cc2C(F)(F)F)CC1	1µM*	.	-1	.	3%	.
COc1ccc(S(=O)(=O)N2CCCCC2)cc1NC(=O)CSc1ncnc2ccccc12	?	20µM*	1	8	27%	?
O=C(CC1C(=O)NCCN1C/C=C/c1ccccc1)NCCc1ccncc1 (centres undefined)	-1%	27%	-33*	11	-1%	1%
